Experimental data published in PubChem BioAssay (EPA / NIEHS).
Activity calls are given as the source filed them. How the source made its calls, unless noted: active means hit-call score of the fitted dose curve at least 0.9, where 1 is the maximum; inactive means score below 0.9.

Tests used:
[1] = CEETOX_H295R_OHPREG: CeeTox H295R High-throughput Steroidogenesis Assay for OH-Pregnenolone (OHPREG) (AID 2283434); conditions: actives raise or lower the signal
Outline: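 Hormone levels in spent medium were measured by tandem mass spectrometry following liquid-liquid extraction. Cells (H295R) had been forskolin-stimulated (10 uM, 48 h) before a 48 h chemical exposure at 0.1% DMSO, with activity fitted in both directions against DMSO.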

[2] = CEETOX_H295R_OHPROG: CeeTox H295R High-throughput Steroidogenesis Assay for OH-Progesterone (OHPROG) (AID 2283435); conditions: actives raise or lower the signal
Outline: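 H295R human adrenal cells were prestimulated 48 h with 10 uM forskolin, then exposed 48 h to test chemical (0.1% DMSO final). 17alpha-hydroxyprogesterone in medium was measured by HPLC-MS/MS after MTBE extraction; bidirectional fitting vs DMSO.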

[3] = CEETOX_H295R_ESTRADIOL: CeeTox H295R High-throughput Steroidogenesis Assay for Estradiol (AID 2283440); conditions: actives raise or lower the signal;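 further: estradiol secreted into medium quantified by LC-MS/MS after dansyl derivatisation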
Outline: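 H295R cells pre-stimulated 48 h with 10 uM forskolin, then exposed 48 h to chemical in 0.1% DMSO. Medium estradiol quantified by MTBE extraction, dansyl derivatisation and HPLC-MS/MS; bidirectional fit versus DMSO; MTT viability required >/=70%.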

[4] = CEETOX_H295R_ESTRONE: CeeTox H295R High-throughput Steroidogenesis Assay for Estrone (AID 2283441); conditions: actives raise or lower the signal;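 further: estrone secreted into medium measured by LC-MS/MS after dansyl derivatization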
Outline: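 H295R cells; 48 h forskolin (10 uM) prestimulation; 48 h compound exposure, 0.1% DMSO final. Medium estrone: MTBE extraction, dansyl derivatization, HPLC-MS/MS. Bidirectional fit vs DMSO.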

[5] = CEETOX_H295R_PROG: CeeTox H295R High-throughput Steroidogenesis Assay for Progesterone (PROG) (AID 2283442); conditions: actives raise or lower the signal;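 on AC50: human H295R adrenal cells primed with 10 µM forskolin before dosing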
Outline: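 H295R adrenal cells prestimulated 48 h with 10 uM forskolin, then exposed 48 h to test chemical in 0.1% DMSO. Progesterone in medium quantified by HPLC-MS/MS after MTBE extraction; viability checked by MTT in same wells.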

[6] = CEETOX_H295R_11DCORT: CeeTox H295R High-throughput Steroidogenesis Assay for 11-Deoxycortisol (11DCORT) (AID 2283432); conditions: actives raise or lower the signal
Outline: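 H295R cells prestimulated 48 h with 10 uM forskolin, then exposed 48 h to chemical in 0.1% DMSO. 11-Deoxycortisol in medium quantified by HPLC-MS/MS after MTBE extraction; bidirectional fit versus DMSO. MTT viability read in same wells.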

[7] = CEETOX_H295R_CORTISOL: CeeTox H295R High-throughput Steroidogenesis Assay for Cortisol (AID 2283438); conditions: actives raise or lower the signal;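 further: cortisol secreted into medium quantified by LC-MS/MS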
Outline: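 H295R human adrenal cells were prestimulated 48 h with 10 uM forskolin, then exposed 48 h to test chemical (0.1% DMSO final). Medium cortisol was quantified by HPLC-MS/MS after MTBE extraction; bidirectional fitting relative to DMSO baseline.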

[8] = CEETOX_H295R_DOC: CeeTox H295R High-throughput Steroidogenesis Assay for DOC (AID 2283439); conditions: actives raise or lower the signal
Outline: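 H295R adrenal cells prestimulated 48 h with 10 uM forskolin, then exposed 48 h to test chemical (0.1% DMSO final). Medium 11-deoxycorticosterone extracted with MTBE, quantified by HPLC-MS/MS; bidirectional fit versus DMSO baseline; MTT viability in same wells.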

[9] = read-out: Cyclin Dependent Kinase Inhibitor 1A (CDKN1A), CDKN1A (gene 1026); experiment: LTEA_HepaRG_CDKN1A: Life Technologies and Expression Analysis (LTEA) Assay for Cyclin Dependent Kinase Inhibitor 1A (CDKN1A) using HepaRG (AID 2283450); conditions: mRNA level, 48 h; actives raise or lower the signal
Outline: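 Differentiated HepaRG cells in serum-free induction medium, exposed 48 h in duplicate to eight half-log concentrations up to 100 uM in 0.5% DMSO. mRNA measured by TaqMan qRT-PCR, normalized to ACTB, GAPDH, POLR2A; bidirectional fit versus DMSO.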

[10] = read-out: Cyclin D1 (CCND1), CCND1 (gene 595); experiment: LTEA_HepaRG_CCND1: Life Technologies and Expression Analysis (LTEA) Assay for Cyclin D1 (CCND1) using HepaRG (AID 2283451); conditions: mRNA level, 48 h; actives raise or lower the signal;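 on AC50: TaqMan qRT-PCR transcript level normalised to ACTB GAPDH and POLR2A housekeeping genes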
Outline: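 Differentiated HepaRG cells exposed 48 h in serum-free induction medium to eight half-log concentrations from 100 uM top, 0.5% DMSO, duplicates. CCND1 mRNA measured by Fluidigm TaqMan qRT-PCR, normalised to ACTB, GAPDH, POLR2A; bidirectional fit.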

[11] = read-out: catalase (CAT), CAT (gene 847); experiment: LTEA_HepaRG_CAT: Life Technologies and Expression Analysis (LTEA) Assay for catalase (CAT) using HepaRG (AID 2283452); conditions: mRNA level, 48 h; actives raise or lower the signal;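 on AC50: TaqMan qRT-PCR signal normalized to ACTB GAPDH and POLR2A housekeeping genes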
Outline: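 Expression of CAT was quantified by TaqMan qRT-PCR with ACTB/GAPDH/POLR2A normalization after 48 h chemical exposure of HepaRG. Eight-point half-log series, top 100 uM, in 0.5% DMSO; gain or loss fitted against vehicle.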

[12] = read-out: flavin-containing dimethylaniline monooxygenases 3 (FMO3), FMO3 (gene 2328); experiment: LTEA_HepaRG_FMO3: Life Technologies and Expression Analysis (LTEA) Assay for flavin-containing dimethylaniline monooxygenases 3 (FMO3) using HepaRG (AID 2283453); conditions: mRNA level, 48 h; actives raise or lower the signal;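 on AC50: FMO3 transcript by TaqMan qRT-PCR normalized to ACTB GAPDH and POLR2A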
Outline: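 HepaRG, 48 h exposure, 8-pt half-log series from 100 uM, 0.5% DMSO vehicle, duplicates; FMO3 transcript by Fluidigm TaqMan qRT-PCR, housekeeping-normalized; gain/loss fit vs DMSO.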

[13] = read-out: Cytochrome P450 (CYP1A1), CYP1A1 (gene 1543); experiment: LTEA_HepaRG_CYP1A1: Life Technologies and Expression Analysis (LTEA) Assay for Cytochrome P450 (CYP1A1) using HepaRG (AID 2283454); conditions: mRNA level, 48 h; actives raise or lower the signal
Outline: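 Differentiated human HepaRG cells, after 48 h plating, exposed in duplicate for 48 h in serum-free induction medium to 8 half-log concentrations up to 100 uM in 0.5% DMSO. CYP1A1 mRNA by qRT-PCR, normalized to ACTB/GAPDH/POLR2A; bidirectional fit versus DMSO.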

[14] = read-out: CFLAR gene, CFLAR (gene 8837); experiment: LTEA_HepaRG_CFLAR: Life Technologies and Expression Analysis (LTEA) Assay for CFLAR gene using HepaRG (AID 2283455); conditions: mRNA level, 48 h; actives raise or lower the signal
Outline: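 HepaRG, 48 h exposure, 8-pt conc-response (100 uM top, half-log), 0.5% DMSO vehicle, duplicates. CFLAR expression by qRT-PCR; ACTB/GAPDH/POLR2A normalization; gain or loss fit vs DMSO baseline.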

[15] = read-out: Forkhead box O1 (FOXO1), FOXO1 (gene 2308); experiment: LTEA_HepaRG_FOXO1: Life Technologies and Expression Analysis (LTEA) Assay for Forkhead box O1 (FOXO1) using HepaRG (AID 2283456); conditions: mRNA level, 48 h; actives raise or lower the signal
Outline: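 Readout is FOXO1 transcript level by multiplexed qRT-PCR against three housekeeping genes, curve-fitted in both directions relative to 0.5% DMSO vehicle. Human HepaRG cultures received chemicals for 48 h, up to 100 uM in half-log steps.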

[16] = read-out: growth arrest and DNA damage 45 (GADD45A), GADD45A (gene 1647); experiment: LTEA_HepaRG_GADD45A: Life Technologies and Expression Analysis (LTEA) Assay for growth arrest and DNA damage 45 (GADD45A) using HepaRG (AID 2283458); conditions: mRNA level, 48 h; actives raise or lower the signal
Outline: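 Differentiated HepaRG cells were exposed in duplicate for 48 h in serum-free induction medium to 8-point half-log concentrations up to 100 uM in 0.5% DMSO. GADD45A mRNA was measured by TaqMan qRT-PCR, normalized to ACTB, GAPDH and POLR2A, with bidirectional fitting versus DMSO.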

[17] = read-out: Cyclin D2 (CCND2), CCND2 (gene 894); experiment: LTEA_HepaRG_CCND2: Life Technologies and Expression Analysis (LTEA) Assay for Cyclin D2 (CCND2) using HepaRG (AID 2283449); conditions: mRNA level, 48 h; actives raise or lower the signal
Outline: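 Read-out is CCND2 mRNA level measured by qRT-PCR in human HepaRG liver cells and normalised to three housekeeping genes. Chemicals were applied for 48 h at up to 100 uM, with gain or loss fitted relative to 0.5% DMSO.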

[18] = molecular target: Peroxisome proliferator-activated receptor gamma (Homo sapiens) (UniProt P37231); experiment: OT_PPARg_PPARgSRC1_1440: Odyssey Thera (OT) 24-hour Protein-Complementation Assay for Peroxisome Proliferator-activated Receptor Gamma/ SRC-1 Co-activator (AID 2283388; active means hit-call score of the fitted dose curve at least 0.9, where 1 is the maximum)
Outline: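 HEK293T transiently transfected with PPARg/SRC-1 split-Venus YFP fusions 48 h before dosing, then treated 24 h at 37C. Fixed cells imaged; nuclear/cytoplasmic 488 nm fluorescence ratio, gain of signal versus DMSO.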

[19] = CEETOX_H295R_ANDR: CeeTox H295R High-throughput Steroidogenesis Assay for Androstenedione (ANDR) (AID 2283436); conditions: actives raise or lower the signal
Outline: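 Read-out is androstenedione secreted into medium, measured by tandem mass spectrometry after liquid-liquid extraction. Cells were H295R, dosed for 48 h per modified OECD 456; activity fitted in both directions relative to DMSO.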

[20] = CEETOX_H295R_TESTO: CeeTox H295R High-throughput Steroidogenesis Assay for Testosterone (TESTO) (AID 2283457); conditions: actives raise or lower the signal
Outline: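 H295R adrenal cells, passage ≤10, exposed to chemicals for 48 h. Testosterone in medium measured by MTBE extraction and HPLC-MS/MS against a 7-point standard curve. Bidirectional fit versus DMSO; MTT viability checked in the same wells.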

Measured: AC50

Chain of Peroxisome proliferator-activated receptor gamma (Homo sapiens) (P37231 whole entry, looked up, the tested form may be a part): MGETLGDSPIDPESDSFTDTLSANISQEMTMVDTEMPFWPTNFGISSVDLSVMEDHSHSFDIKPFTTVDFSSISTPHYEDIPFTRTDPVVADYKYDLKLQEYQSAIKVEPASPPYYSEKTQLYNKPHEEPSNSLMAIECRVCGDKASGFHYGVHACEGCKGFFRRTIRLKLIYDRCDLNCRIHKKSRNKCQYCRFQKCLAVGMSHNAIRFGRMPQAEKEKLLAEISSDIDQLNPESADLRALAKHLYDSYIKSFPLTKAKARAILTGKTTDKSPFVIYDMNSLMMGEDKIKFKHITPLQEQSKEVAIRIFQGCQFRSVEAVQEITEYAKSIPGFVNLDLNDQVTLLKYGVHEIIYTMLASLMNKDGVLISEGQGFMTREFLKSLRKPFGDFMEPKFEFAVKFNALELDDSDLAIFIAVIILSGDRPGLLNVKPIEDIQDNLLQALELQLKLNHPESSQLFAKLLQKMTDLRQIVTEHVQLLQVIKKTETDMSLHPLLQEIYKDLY

NNC(=S)NN
inactive: [3] | [4]
active: [1] 50 µM | [2] 50 µM | [5] 50 µM

O=C(Cc1ccccc1)c1ccccc1
inactive: [6] | [1] | [7] | [8]
active: [2] 43.6 µM | [5] 45.9 µM

C(=NC1CCCCC1)=NC1CCCCC1
inactive: [1] | [2] | [3] | [4] | [5]

CCCCCCCCc1ccc(O)cc1
inactive: [9] | [11] | [12] | [13] | [14] | [15] | [16]
active: [10] 0.346 µM

O=[N+]([O-])c1ccc(O)c([N+](=O)[O-])c1
inactive: [17] | [15]
active: [9] 12.4 µM | [10] 12.6 µM | [11] 13.2 µM | [12] 15.3 µM | [13] 71.5 µM | [14] 13.2 µM | [16] 11.5 µM

CC(C)(OO)c1ccccc1
inactive: [17] | [9] | [10] | [11] | [12] | [14] | [15] | [16]
active: [13] 65.7 µM

Oc1cccc2cccnc12
inactive: [18] | [17] | [9] | [10] | [11] | [12] | [13] | [14] | [15] | [16]

CN(CCCC(=O)c1cccnc1)N=O
inactive: [6] | [1] | [2] | [19] | [7] | [8] | [5] | [20]

CCN1CCC2(CC1)COc1cc3c(cc12)N(C(=O)c1ccc(-c2ccc(-c4nnc(C)o4)cc2C)cc1)CC3
active: [17] 46.8 µM | [9] 84.6 µM | [10] 30.8 µM | [11] 21.1 µM | [12] 13.8 µM | [13] 9.34 µM | [14] 29.2 µM | [15] 27.7 µM | [16] 75.3 µM

CC(C)(c1ccccc1)c1ccc(O)c(C(C)(C)c2ccccc2)c1
active: [11] 60.7 µM | [12] 78.2 µM | [13] 35.8 µM
inactive: [17] | [9] | [10] | [14] | [15] | [16]

C=C(C)C(=O)[O][Sn]([CH2]CCC)([CH2]CCC)[CH2]CCC
inactive: [17] | [9] | [10] | [11]
active: [12] 74.9 µM | [13] 2.87 µM | [14] 4.03 µM | [15] 1.98 µM | [16] 0.314 µM

C=CC(=O)OCCCCCC(C)C
active: [13] 50 µM
inactive: [17] | [9] | [10] | [11] | [12] | [14] | [15] | [16]

ClC1(Cl)C2(Cl)C3(Cl)C4(Cl)C(Cl)(Cl)C5(Cl)C3(Cl)C1(Cl)C5(Cl)C24Cl (stereo not drawn)
active: [13] 23.3 µM
inactive: [17] | [9] | [10] | [11] | [12] | [14] | [15] | [16]

Nc1ccc(-c2ccc(N)c(Cl)c2)cc1Cl
inactive: [6] | [1] | [2] | [7] | [8] | [3] | [4] | [5]
